For part of these data: Results with a measured potency or affinity are listed apart. This is one part of the list. Activity calls are given as the source filed them.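 How the source made its calls, unless noted: active means primary screen hit whose fluorescence ratio, in both repeats, exceeds the weak agonist control mean by 3 SD; inactive means the rest.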
Experiments:
[1] = test system: TRPC4 beta (transient receptor potential cation channel C4), mouse; experiment: activators of mouse TRPC4 channel, confirmation, cell-based, Fluo4 calcium, HEK293 TRPC4beta/mu-opioid, duplicates, 10 µM (AID 2426;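 active means fluorescence ratio normalized to control raised more than 50% in primary screen plus both repeat runs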;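 on activation: percent rise of integrated ratio over buffer wells lacking compound which define 0%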); conditions: Fluo4 calcium fluorescence, at 10 µM; active compounds read high
[2] = test system: transient receptor potential cation channel C4 beta (TRPC4), mouse; experiment: activators of mouse TRPC4 channel, confirmation, cell-based, second round, Fluo4, HEK293 TRPC4beta/mu-opioid, 1 µM (AID 2461;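 active means primary screen active and over 50% activation in each of two duplicate runs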;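 on activation: 0% = wells without test compound as baseline of integrated fluorescence ratio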); conditions: Fluo4 calcium fluorescence, at 1 µM; active compounds read high
[3] = test system: TRPC4 (transient receptor potential cation channel C4 beta), mouse; experiment: positive allosteric modulators of mouse TRPC4, confirmation, cell-based, second round, Fluo-4, HEK293 TRPC4beta/mu-opioid, 1 µM (AID 2554); conditions: DAMGO EC20, Fluo-4 calcium flux, at 1 µM; active compounds read high
[4] = test system: TRPC4 beta (transient receptor potential cation channel C4), mouse; experiment: positive allosteric modulators of mouse TRPC4, confirmation, cell-based, Fluo-4, HEK293 TRPC4beta/mu-opioid (AID 2555;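 active means primary screen hit whose calcium fluorescence ratio, in both repeats, exceeds the weak agonist control mean by 3 SD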); conditions: DAMGO EC20, Fluo-4 calcium flux, at 10 µM; active compounds read high
[5] = target: Short transient receptor potential channel 4 (Mus musculus) (UniProt Q9QUQ5); experiment: inhibitors of mouse TRPC4 channel, confirmation, cell-based, Fluo4, HEK293 TRPC4beta/mu-opioid (AID 2636;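 active means calcium signal cut by more than 3 SD below the full-agonist control yet still positive, in both repeats and the earlier primary screen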); conditions: DAMGO, Fluo4 calcium flux, at 10 µM; active compounds read high
Chain of Short transient receptor potential channel 4 (Mus musculus) (Q9QUQ5 whole entry, looked up): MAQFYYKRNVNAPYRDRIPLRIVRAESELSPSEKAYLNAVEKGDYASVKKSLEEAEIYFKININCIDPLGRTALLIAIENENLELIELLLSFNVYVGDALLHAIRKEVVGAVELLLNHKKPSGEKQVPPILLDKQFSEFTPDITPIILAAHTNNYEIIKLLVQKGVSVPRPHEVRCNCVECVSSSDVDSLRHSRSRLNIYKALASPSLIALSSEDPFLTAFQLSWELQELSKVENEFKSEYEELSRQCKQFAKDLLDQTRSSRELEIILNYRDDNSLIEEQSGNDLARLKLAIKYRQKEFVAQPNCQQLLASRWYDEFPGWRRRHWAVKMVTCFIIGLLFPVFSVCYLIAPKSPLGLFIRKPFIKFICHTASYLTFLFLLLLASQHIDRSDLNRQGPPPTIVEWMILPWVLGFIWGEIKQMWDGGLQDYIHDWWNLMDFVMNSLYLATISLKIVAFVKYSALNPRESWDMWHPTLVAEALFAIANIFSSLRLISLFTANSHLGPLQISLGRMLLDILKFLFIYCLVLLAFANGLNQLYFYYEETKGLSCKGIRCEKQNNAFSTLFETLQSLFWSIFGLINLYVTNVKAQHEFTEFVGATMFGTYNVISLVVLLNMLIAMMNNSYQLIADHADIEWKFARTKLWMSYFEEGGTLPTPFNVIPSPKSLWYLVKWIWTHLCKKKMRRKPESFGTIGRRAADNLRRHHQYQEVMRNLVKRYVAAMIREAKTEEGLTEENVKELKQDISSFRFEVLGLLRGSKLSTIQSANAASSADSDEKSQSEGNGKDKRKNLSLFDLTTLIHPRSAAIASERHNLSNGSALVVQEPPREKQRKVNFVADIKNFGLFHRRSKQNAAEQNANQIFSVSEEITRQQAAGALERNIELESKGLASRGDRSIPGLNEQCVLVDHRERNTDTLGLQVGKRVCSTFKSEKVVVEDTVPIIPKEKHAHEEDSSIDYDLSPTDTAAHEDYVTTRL

[6] = target: Short transient receptor potential channel 4 (Mus musculus) (UniProt Q9QUQ5); experiment: inhibitors of mouse TRPC4 channel, confirmation, cell-based, second round, Fluo4, HEK293 TRPC4beta/mu-opioid, 1 µM (AID 2637;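 active means calcium signal ratio cut to more than 3 SD under the fully stimulated control mean yet still positive, in both repeats and the primary screen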); conditions: Fluo4 calcium flux, DAMGO, at 1 µM; active compounds read high
[7] = target: Short transient receptor potential channel 4 (Mus musculus) (UniProt Q9QUQ5); experiment: TRPC4 positive allosteric modulators, dose response, cell-based, HEK293 TRPC4/mu-opioid, Fluo-4 calcium, EC20 DAMGO (AID 434941;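 active means earlier screen potentiator hit that boosts the TRPC4 ion channel at some dose, with a dose response; inactive means no potentiation, no dose response, or not a prior hit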;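 further: calcium entry triggered by an EC20 dose of DAMGO at the co-expressed mu-opioid receptor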)
[8] = target: Short transient receptor potential channel 4 (Mus musculus) (UniProt Q9QUQ5); experiment: mouse TRPC4 channel inhibitors, dose response, cell-based, HEK293 TRPC4/mu-opioid, Fluo-4 calcium (AID 434942;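 active means primary screen inhibitor hit that blocks the TRPC4 channel at some tested dose, yielding a dose curve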)
[9] = target: Short transient receptor potential channel 6 (Mus musculus) (UniProt Q61143); experiment: inhibition of mouse TRPC6 channel, confirmation, selectivity assay for TRPC4 inhibitor project, cell-based, HEK293, membrane potential dye, duplicate (AID 434948;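 active means active in primary screen and both duplicates, each dropping signal beyond three positive-control SD with fluorescence still positive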); conditions: HEK293 TRPC6, membrane potential dye fluorescence, at 10 µM; inhibition: active compounds read high, stimulated with maximal-effect acetylcholine unless noted; outcome: stimulated with maximal-effect acetylcholine unless noted
Chain of Short transient receptor potential channel 6 (Mus musculus) (Q61143 whole entry, looked up): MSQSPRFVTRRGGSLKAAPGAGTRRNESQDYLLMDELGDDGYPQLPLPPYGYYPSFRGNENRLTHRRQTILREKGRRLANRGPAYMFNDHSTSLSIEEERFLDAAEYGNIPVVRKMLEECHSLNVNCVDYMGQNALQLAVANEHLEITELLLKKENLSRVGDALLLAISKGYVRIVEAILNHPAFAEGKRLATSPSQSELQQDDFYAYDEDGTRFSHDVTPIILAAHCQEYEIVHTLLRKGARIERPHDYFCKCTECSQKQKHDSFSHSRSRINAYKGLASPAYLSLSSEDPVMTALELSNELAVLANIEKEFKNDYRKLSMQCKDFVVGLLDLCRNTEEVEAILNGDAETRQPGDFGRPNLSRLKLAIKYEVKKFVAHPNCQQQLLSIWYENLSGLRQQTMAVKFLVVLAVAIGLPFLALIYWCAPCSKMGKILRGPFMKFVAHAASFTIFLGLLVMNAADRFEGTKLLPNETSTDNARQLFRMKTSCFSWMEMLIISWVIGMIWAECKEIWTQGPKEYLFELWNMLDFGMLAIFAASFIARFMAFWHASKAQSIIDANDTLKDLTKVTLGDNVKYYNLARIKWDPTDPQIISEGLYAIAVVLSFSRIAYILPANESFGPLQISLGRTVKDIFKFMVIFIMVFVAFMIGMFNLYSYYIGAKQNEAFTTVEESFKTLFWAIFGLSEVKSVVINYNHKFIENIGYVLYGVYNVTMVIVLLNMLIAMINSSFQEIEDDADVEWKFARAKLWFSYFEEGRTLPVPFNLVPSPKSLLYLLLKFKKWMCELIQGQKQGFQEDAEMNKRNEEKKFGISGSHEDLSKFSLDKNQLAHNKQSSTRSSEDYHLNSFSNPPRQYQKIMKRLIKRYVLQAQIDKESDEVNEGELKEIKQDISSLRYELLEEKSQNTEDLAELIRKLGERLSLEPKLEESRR

[10] = target: Short transient receptor potential channel 6 (Mus musculus) (UniProt Q61143); experiment: activation of mouse TRPC6 channel, confirmation, selectivity assay for TRPC4 activator project, cell-based, HEK293, membrane potential dye, duplicate (AID 434950;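 active means membrane potential signal rise above negative control mean plus 3 SD in both duplicates, also active in the earlier TRPC4 screen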;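 on activation: 0% = buffer only wells and 100% = acetylcholine maximal-effect wells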); conditions: HEK293 TRPC6, membrane potential fluorescence, at 10 µM; active compounds read high
[11] = target: Short transient receptor potential channel 6 (Mus musculus) (UniProt Q61143); experiment: TRPC6 potentiation by TRPC4 potentiator hits, confirmation, selectivity assay for TRPC4 potentiator project, HEK293 cells, membrane potential dye, duplicate (AID 434952;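 active means compound raising the membrane signal above positive-control mean plus 3 SD in both repeats, and a primary screen hit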); conditions: HEK293 TRPC6, membrane potential dye fluorescence, at 10 µM; maximal acetylcholine added after compound unless noted
[12] = target: Short transient receptor potential channel 4 (Mus musculus) (UniProt Q9QUQ5); experiment: calcium flux activators in TRPC4/5HT1a cells, counter-screen for TRPC4 activator project, cell-based, second counter screen, HEK293 TRPC4/5HT1a, Fluo-4 (AID 434977;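 active means calcium signal rise above buffer-control mean plus 5 SD in both duplicates, and also a hit in the primary screen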;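 on activation: plate controls were assay buffer for no effect and maximal serotonin response for full effect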); conditions: Fluo-4 calcium flux, at 10 µM; active compounds read high
[13] = calcium flux inhibitors in TRPC4/5HT1a cells, confirmation, counter-screen for TRPC4 inhibitor project, cell-based, second counter screen, HEK293 TRPC4/5HT1a, Fluo-4 (AID 434978;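 active means primary screen active whose calcium signal fell more than 3 SD beyond the full-serotonin control mean in both duplicate plates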;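 further: serotonin given first at submaximal then at maximal dose after compound preincubation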); conditions: Fluo-4 calcium flux, at 10 µM; inhibition: active compounds read high, serotonin added to trigger calcium flux unless noted; outcome: serotonin added to trigger calcium flux unless noted
[14] = test system: TRPC4 (mouse), co-expressed with 5HT1a in HEK293; experiment: calcium flux potentiators in TRPC4/5HT1a cells, confirmation, counter-screen for TRPC4 potentiator project, cell-based, second counter screen, HEK293 TRPC4/5HT1a, Fluo-4 (AID 434979;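 active means signal rise over 3 SD above mean of control wells given weak agonist, in both repeats and first screen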); conditions: Fluo-4 calcium flux, at 10 µM; outcome: serotonin added at its EC20 dose unless noted; potentiation: active compounds read high, serotonin added at its EC20 dose unless noted
[15] = calcium flux activation in mu-opioid HEK293 cells, confirmation, counter-screen for TRPC4 activator project, cell-based, HEK293 mu-opioid receptor line (AID 449723;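 active means hit in primary screen, with calcium signal over 5 SD above buffer well mean in both duplicates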;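 further: counter screen cells carry the mu-opioid receptor alone and lack TRPC4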); conditions: Fluo-4 calcium fluorescence, at 10 µM; active compounds read high
[16] = calcium flux enhancement in mu-opioid HEK293 cells, confirmation, counter-screen for TRPC4 allosteric potentiator project, cell-based, HEK293 mu-opioid receptor line (AID 449724;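 active means calcium signal rise more than 3 SD above the low-dose agonist control mean, in both duplicate plates and the primary screen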); conditions: Fluo-4 calcium flux, at 10 µM; compound added before EC20 DAMGO stimulus unless noted
[17] = thallium flux activation in parental CHO cells, counter-screen for KCNQ1 potentiator project (AID 493006;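 active means duplicate-averaged activation above buffer control mean plus 5 SD of those controls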); conditions: parental CHO-K1 cells, FluxOR thallium flux, at 10 µM; active compounds read high
[18] = target: Potassium voltage-gated channel subfamily KQT member 1 (Homo sapiens) (UniProt P51787); experiment: KCNQ1 potassium channel potentiators, confirmation, FluxOR thallium flux, CHO cells, duplicates (AID 493007;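 active means potentiation averaged over duplicate wells exceeding buffer-only control mean by more than 3 SD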;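 further: cells depolarized by a potassium plus thallium sulfate stimulus after compound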); conditions: KCNQ1 cell line, FluxOR thallium flux fluorescence, at 10 µM; active compounds read high, % of reference activator effect, buffer zero
Chain of Potassium voltage-gated channel subfamily KQT member 1 (Homo sapiens) (P51787 whole entry, looked up): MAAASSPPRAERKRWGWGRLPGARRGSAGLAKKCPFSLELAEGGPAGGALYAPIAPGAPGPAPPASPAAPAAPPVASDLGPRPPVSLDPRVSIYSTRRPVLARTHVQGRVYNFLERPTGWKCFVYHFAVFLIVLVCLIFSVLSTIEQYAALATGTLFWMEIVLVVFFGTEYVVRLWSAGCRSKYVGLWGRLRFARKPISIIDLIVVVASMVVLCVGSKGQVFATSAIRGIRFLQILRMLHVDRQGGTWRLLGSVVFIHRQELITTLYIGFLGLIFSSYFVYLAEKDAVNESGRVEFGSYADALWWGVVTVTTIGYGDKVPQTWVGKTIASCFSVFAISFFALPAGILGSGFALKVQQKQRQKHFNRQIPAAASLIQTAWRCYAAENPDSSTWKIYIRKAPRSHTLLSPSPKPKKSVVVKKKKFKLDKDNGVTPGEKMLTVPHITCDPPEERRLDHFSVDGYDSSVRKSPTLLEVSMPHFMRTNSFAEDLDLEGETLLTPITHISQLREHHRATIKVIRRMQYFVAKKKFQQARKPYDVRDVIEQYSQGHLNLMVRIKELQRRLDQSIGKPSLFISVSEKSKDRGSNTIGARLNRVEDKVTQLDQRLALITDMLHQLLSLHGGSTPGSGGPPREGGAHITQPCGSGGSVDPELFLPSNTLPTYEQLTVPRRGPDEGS

[19] = target: Potassium voltage-gated channel subfamily KQT member 2 (Rattus norvegicus) (UniProt O88943); experiment: rat KCNQ2 channel potentiation, selectivity assay for KCNQ1 potentiator project, KCNQ2-CHO-K1 cells (AID 493009;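 active means mean duplicate potentiation above the buffer control mean plus 5 SD of buffer wells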;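 further: assay conditions were tuned for KCNQ1 rather than KCNQ2 modulators; signal is max minus min fluorescence divided by baseline after thallium stimulus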); conditions: FluxOR thallium flux fluorescence, at 10 µM; active compounds read high, scaled: buffer 0, activator control 100
Chain of Potassium voltage-gated channel subfamily KQT member 2 (Rattus norvegicus) (O88943 whole entry, looked up): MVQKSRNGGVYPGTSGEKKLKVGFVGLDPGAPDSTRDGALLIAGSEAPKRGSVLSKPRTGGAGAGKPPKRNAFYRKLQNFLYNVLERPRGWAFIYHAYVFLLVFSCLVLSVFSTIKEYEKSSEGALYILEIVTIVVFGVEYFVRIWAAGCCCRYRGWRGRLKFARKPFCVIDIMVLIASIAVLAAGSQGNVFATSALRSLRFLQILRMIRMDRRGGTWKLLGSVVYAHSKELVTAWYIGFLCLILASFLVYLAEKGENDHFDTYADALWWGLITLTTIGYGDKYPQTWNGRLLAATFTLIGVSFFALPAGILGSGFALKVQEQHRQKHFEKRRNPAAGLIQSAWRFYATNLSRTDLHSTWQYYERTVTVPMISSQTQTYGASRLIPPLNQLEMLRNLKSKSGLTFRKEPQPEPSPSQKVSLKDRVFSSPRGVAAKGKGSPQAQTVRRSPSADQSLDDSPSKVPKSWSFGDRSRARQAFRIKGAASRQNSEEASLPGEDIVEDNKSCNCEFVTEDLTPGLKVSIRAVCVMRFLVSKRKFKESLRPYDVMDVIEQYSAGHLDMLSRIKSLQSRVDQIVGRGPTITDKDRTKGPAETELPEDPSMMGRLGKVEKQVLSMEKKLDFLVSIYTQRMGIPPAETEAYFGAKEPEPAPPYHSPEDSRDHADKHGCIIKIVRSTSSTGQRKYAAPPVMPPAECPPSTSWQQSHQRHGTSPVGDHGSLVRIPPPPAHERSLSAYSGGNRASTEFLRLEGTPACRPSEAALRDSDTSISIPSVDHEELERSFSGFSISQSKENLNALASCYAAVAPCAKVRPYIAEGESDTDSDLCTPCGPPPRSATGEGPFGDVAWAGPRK

[20] = target: Potassium voltage-gated channel subfamily KQT member 1 (Homo sapiens) (UniProt P51787); experiment: KCNQ1 channel current potentiators, confirmation, orthogonal assay for KCNQ1 potentiator project, IonWorks patch clamp, KCNQ1-CHO cells (AID 493184;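 active means current rise at least 3 SD above the untreated control mean in each of two repeat wells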); conditions: automated patch clamp current, at 10 µM
[21] = target: Short transient receptor potential channel 4 (Mus musculus) (UniProt Q9QUQ5); experiment: mouse TRPC4 membrane potential modulation by TRPC6 hits, confirmation, selectivity assay for TRPC6 inhibitor project, cell-based, second specificity screen, HEK293 TRPC4/mu-opioid (AID 2776;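 active means compounds whose fluorescence signal differed from control wells by over 3 SD, either direction, in both duplicate plates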); conditions: HEK293 TRPC4/MOR, membrane potential dye fluorescence; at 10 µM; active compounds read high; channel activated by saturating DAMGO dose
[22] = test system: transient receptor potential cation channel C4 (TRPC4), mouse; experiment: mouse TRPC4 modulation by TRPC6 hits, confirmation, selectivity assay for TRPC6 inhibitor project, cell-based, HEK293 TRPC4/mu-opioid, membrane potential dye (AID 2777;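 active means rise or fall in signal beyond 3 SD of buffer-only wells in both replicate plates, either sign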;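 further: integrated kinetic ratio of fluorescence range over baseline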); conditions: membrane potential fluorescence, at 10 µM
[23] = nonspecific membrane potential effects, parental HEK293, confirmation, counter-screen for TRPC6 inhibitor project, cell-based, second counter screen (AID 2779;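 active means membrane potential signal moving either way by over 3 SD of the maximum-effect control, in both duplicate plates, meaning non-specific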); conditions: parental HEK293 membrane potential dye fluorescence; at 10 µM; maximal acetylcholine challenge after compound addition
[24] = membrane potential modulation in parental HEK293, confirmation, counter-screen for TRPC6 inhibitor project, cell-based (AID 2780;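 active means membrane potential signal shifting up or down by more than 3 SD of buffer-only wells, on both duplicate plates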); conditions: parental HEK293 membrane potential dye fluorescence; at 10 µM
[25] = target: Short transient receptor potential channel 6 (Mus musculus) (UniProt Q61143); experiment: mouse TRPC6 channel inhibitors, confirmation, HEK293 cells, membrane potential dye, duplicate (AID 488960;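 active means fluorescence ratio falls more than 5 SD below the full-stimulation control mean, in both duplicate runs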;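 on inhibition: integrated fluorescence ratio of peak minus minimum over baseline after agonist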); conditions: ACh-evoked depolarization, at 10 µM; active compounds read high
[26] = target: Short transient receptor potential channel 6 (Mus musculus) (UniProt Q61143); experiment: mouse TRPC6 channel activators, confirmation, HEK293 cells, membrane potential dye, duplicate (AID 488961;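 active means ratio signal rise beyond 5 SD above unstimulated control wells' mean, seen in both duplicate runs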); conditions: HEK293-TRPC6 membrane potential dye fluorescence, FDSS; at 10 µM
[27] = parental HEK293 membrane potential modulation, confirmation, counter-screen for TRPC6 modulator project, cell-based (AID 488924;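 active means membrane potential signal moves up or down beyond 5 SD from buffer-only wells, on both duplicate plates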); conditions: parental HEK293, membrane potential dye fluorescence; at 10 µM
[28] = modulation of acetylcholine-evoked membrane potential, parental HEK293, confirmation, counter-screen for TRPC6 modulator project, cell-based, second counter-screen, membrane potential dye (AID 488926;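 active means membrane potential signal drops by more than 5 SD from the mean control signal, in both duplicate plates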); conditions: parental HEK293, membrane potential dye fluorescence, at 10 µM, after compound, maximal acetylcholine stimulation; active compounds read high
[29] = test system: Transient receptor potential cation channel subfamily C member 4 (mouse); experiment: TRPC4 modulation by TRPC6 hit compounds, confirmation, selectivity assay for TRPC6 modulator project, cell-based, HEK293 TRPC4/mu-opioid, membrane potential dye, mouse (AID 488927;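 active means membrane potential signal moved up or down beyond 5 SD of buffer control wells, in both duplicate plates, actives on both sides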;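 further: plate controls were assay buffer wells for no effect and DAMGO maximal-effect wells for full effect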); conditions: membrane potential fluorescence, at 10 µM
[30] = test system: TRPC4 (transient receptor potential cation channel C4), mouse; experiment: TRPC4 inhibition by TRPC6 hit compounds, confirmation, selectivity assay for TRPC6 modulator project, cell-based, second screen, HEK293 TRPC4/mu-opioid, membrane potential dye (AID 488928;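 active means drop in membrane potential signal beyond 5 SD of the control wells in both duplicate plates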;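 further: TRPC4 counter screen for TRPC6 hits run under conditions tuned for TRPC6 not TRPC4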); conditions: membrane potential dye fluorescence, at 10 µM, stimulated with maximal-effect DAMGO; active compounds read high

c1ccc2oc(N3CCNCC3)nc2c1
inactive: outcome [3] | outcome [5] | outcome [6] | outcome [7] | outcome [8] | outcome [9] | outcome [10] | outcome [11] | outcome [13] | outcome [15] | outcome [16]
active: activation [1] 81% | activation [2] 53% | potentiation [4] 19% | activation [12] 24.8% | potentiation [14] 31.8%

Cn1c(N2CCNCC2)nc2ccccc21
active: activation [1] 117% | activation [2] 92% | activation [10] 31.5% | activation [12] 34.7%
inactive: outcome [3] | outcome [4] | outcome [5] | outcome [6] | outcome [7] | outcome [8] | outcome [9] | outcome [11] | outcome [13] | outcome [14] | outcome [15] | outcome [16]

CN1CC(C(=O)c2ccccc2)C(c2ccccc2)C1 (configuration not stated)
inactive: outcome [17] | outcome [18] | outcome [19] | outcome [20]

O=[N+]([O-])c1ccc(N2CCNCC2)c(Cl)c1
active: potentiation [3] 26% | potentiation [4] 28% | activation [12] 5.58%
inactive: outcome [1] | outcome [2] | outcome [5] | outcome [6] | outcome [7] | outcome [8] | outcome [9] | outcome [10] | outcome [11] | outcome [13] | outcome [14] | outcome [15] | outcome [16]

Cc1ccccc1-n1c(O)c(/C=N/N2CCOCC2)c(=O)[nH]c1=S
inactive: outcome [17] | outcome [18] | outcome [19] | outcome [20]

CCOC(=O)C1(c2ccccc2)CCN(CCC(=O)Nc2ccccc2OC)CC1
inactive: outcome [2] | outcome [3] | outcome [4] | outcome [5] | outcome [6] | outcome [7] | outcome [8] | outcome [9] inactive [setting not given] | outcome [11] inactive [setting not given] | outcome [12] | outcome [13] inactive [setting not given] | outcome [14] inactive [setting not given] | outcome [15] | outcome [16] inactive [setting not given]
active: activation [1] 70% | activation [10] 62%

COc1ccc(CCNCc2ccc(SC)cc2)cc1
active: activation [1] 122% | activation [10] 65.5% | activation [12] 21.7%
inactive: outcome [2] | outcome [3] | outcome [4] | outcome [5] | outcome [6] | outcome [7] | outcome [8] | outcome [9] inactive [setting not given] | outcome [11] inactive [setting not given] | outcome [13] inactive [setting not given] | outcome [14] inactive [setting not given] | outcome [15] | outcome [16] inactive [setting not given]

Cn1cc[n+](C)c1P(=S)(c1ccccc1)c1ccccc1
inactive: outcome [1] | outcome [2] | outcome [3] | outcome [4] | outcome [5] | outcome [6] | outcome [7] | outcome [8] | outcome [9] | outcome [10] | outcome [11] | outcome [12] | outcome [13] | outcome [14] | outcome [15] | outcome [16]

COc1cccc(-c2nc3ccc(N4CCN(C)CC4)cc3[nH]2)c1
active: inhibition [21] 74%
inactive: outcome [22] | outcome [23] | outcome [24] | outcome [25] | outcome [26]

CC1(C)Cc2c(C#N)c(N3CCNCC3)nc(-c3ccco3)c2CS1
active: percent change from control (negative = decrease, positive = increase) [29] -14.5% | inhibition [30] 76.5% | inhibition [25] 62.5%
inactive: outcome [27] | outcome [28] | outcome [26]

CCC(=O)C(CCN1CCOCC1)(c1ccccc1)c1ccccc1
active: activation [1] 289% | activation [2] 164% | activation [10] 69% | activation [12] 5.98%
inactive: outcome [3] | outcome [4] | outcome [5] | outcome [6] | outcome [7] | outcome [8] | outcome [9] inactive [setting not given] | outcome [11] inactive [setting not given] | outcome [13] inactive [setting not given] | outcome [14] inactive [setting not given] | outcome [15] | outcome [16] inactive [setting not given]
